PubChem BioAssay (NCI)
About 79,000 compounds went through this panel and 15% of them were active in at least one assay; those are over-represented in the sample as a whole. A number with no mark means an inactive call. Activity calls are given as the source filed them. Cut-off read from the data, not from the text of the source: active = growth inhibition above about 70%; inactive = the rest.

Legend:
[1] = NCI Yeast Anticancer Drug Screen. Data for the rad50 strain (AID 155);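 note: 0% = growth of vehicle-only cultures of the same strain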; details: S. cerevisiae rad50 strain growth inhibition; at 50.0 µM; hits give high values
In short: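 Vehicle-treated cultures provide the reference for the growth inhibition reported for compound-exposed, repair-deficient yeast.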

[2] = NCI Yeast Anticancer Drug Screen. Data for the mec2-1 strain (AID 157); details: S. cerevisiae mec2-1 strain, at 50.0 µM, hits give high values
In short: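 Each compound was tested on mec2-1 yeast, a strain altered in DNA damage repair or cell cycle control. Growth inhibition is reported relative to vehicle.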

[3] = NCI Yeast Anticancer Drug Screen. Data for the cln2 rad14 strain (AID 165);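 note: 0% = growth equal to vehicle treated cultures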; details: S. cerevisiae cln2 rad14 strain, at 50.0 µM, hits give high values
In short: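 Test compounds were added to cln2 rad14 yeast cultures; inhibition of growth was then determined by comparison with vehicle treatment.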

[4] = NCI Yeast Anticancer Drug Screen. Data for the bub3 strain (AID 167); details: S. cerevisiae bub3 mutant strain, at 50.0 µM, hits give high values
In short: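 Mutant yeast screening strain plus compound; vehicle-treated cultures serve as the 0% inhibition reference.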

[5] = NCI Yeast Anticancer Drug Screen. Data for the mlh1 rad18 strain (AID 175); details: S. cerevisiae mlh1 rad18 strain growth inhibition; at 50.0 µM; hits give high values
In short: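 Inhibition values reflect reduced growth of mutant yeast versus vehicle-treated controls following compound exposure; the mutations affect DNA damage repair.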

[6] = NCI Yeast Anticancer Drug Screen. Data for the sgs1 mgt1 strain (AID 161);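 note: 0% = growth of cultures given vehicle only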; details: S. cerevisiae sgs1 mgt1 strain, at 50.0 µM, hits give high values
In short: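 Genetically altered yeast, compound exposure, growth inhibition relative to vehicle.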

COc1ccc(Cc2c[nH]c3cc(OC)c(OC)cc23)cc1OC
growth inhibition [1]: -22.8%
growth inhibition [2]: -9%
growth inhibition [3]: -57.8%
growth inhibition [4]: 10.1%
growth inhibition [5]: -1.4%

Nc1nc2c(nc(Br)n2C2OC(CO)C(O)C2O)c(=O)[nH]1 (centres undefined)
growth inhibition [1]: -2.05%
growth inhibition [2]: -1.6%
growth inhibition [3]: -8.4%
growth inhibition [4]: 1.8%
growth inhibition [5]: -9.65%

Cc1cc(C)c2[nH]c(=O)c(C)c(C)c2c1Br
growth inhibition [1]: -0.5%
growth inhibition [2]: 5.55%
growth inhibition [3]: -16.6%
growth inhibition [4]: -1.3%
growth inhibition [5]: -0.25%

CCOc1ccccc1NC(=O)Nc1cccc(C(F)(F)F)c1
growth inhibition [1]: 68.8%
growth inhibition [2]: 60.5%
growth inhibition [3]: 72.3% (active)
growth inhibition [4]: 76% (active)
growth inhibition [5]: 88.9% (active)

CCCC(CCC)(CCC)CCN(C)C
growth inhibition [1]: -6.85%
growth inhibition [2]: -5.95%
growth inhibition [3]: -23.9%
growth inhibition [4]: -8.65%
growth inhibition [5]: -33.8%

C[Si](C)(C)CN=P(c1ccccc1)(c1ccccc1)c1ccccc1
growth inhibition [1]: -29.6%
growth inhibition [2]: -12.4%
growth inhibition [3]: 17.4%
growth inhibition [4]: 3.7%
growth inhibition [5]: -4.8%

C=C1C(=O)OC2C=C(C)C3C(OC(=O)c4ccccc4)CC(C)(O)C3CC12 (centres undefined)
growth inhibition [1]: 1.4%
growth inhibition [2]: -41.4%
growth inhibition [3]: 16.6%
growth inhibition [4]: -2.75%
growth inhibition [5]: 0.45%

[Cl][Sm]([Cl])[Cl]
growth inhibition [1]: 17.9%
growth inhibition [2]: -9.7%
growth inhibition [3]: 8.6%
growth inhibition [4]: 27.6%
growth inhibition [5]: 9.6%

Cc1cc(Cl)ccc1OC(=O)NC1CCCCC1
growth inhibition [1]: -2.5%
growth inhibition [2]: 24.4%
growth inhibition [3]: -13.5%
growth inhibition [4]: 30.4%
growth inhibition [5]: 30.4%

Cc1ccc(C(=O)c2cc3c([nH]c4ccccc43)c(C)c2C(=O)O)cc1
growth inhibition [1]: 15.8%
growth inhibition [2]: -9.55%
growth inhibition [3]: 28.6%
growth inhibition [4]: 21.5%
growth inhibition [5]: 21.1%

CCOc1ccc(N2C(C#N)c3ccccc3OC2c2ccccc2O)cc1 (centres undefined)
growth inhibition [1]: 3.65%
growth inhibition [2]: 46.1%
growth inhibition [3]: -5.2%
growth inhibition [4]: 32.5%
growth inhibition [5]: 11.6%

CN(C)CCNC(=O)c1cccc2c(Nc3ccc(S(N)(=O)=O)cc3)c3ccccc3nc12
growth inhibition [1]: -43.7%
growth inhibition [2]: 4%
growth inhibition [3]: 17.9%
growth inhibition [4]: -23.6%
growth inhibition [5]: 11.1%

Cc1cc(C)c(C#N)c(SC(C(=O)NC(C)(C)C)c2ccccc2)n1 (centres undefined)
growth inhibition [1]: 2.25%
growth inhibition [2]: -16.8%
growth inhibition [3]: 18%
growth inhibition [4]: -8.15%
growth inhibition [5]: -14.3%

O=C(NC12CC3CC(NC(=O)c4ccccc4)(CC(C1)c1ccccc13)C2)c1ccccc1
growth inhibition [1]: 42.9%
growth inhibition [2]: 40.2%
growth inhibition [3]: 27.4%
growth inhibition [4]: 52.5%
growth inhibition [5]: 38.4%

CSc1ccc(C(=O)c2ccc(SC)cc2)cc1
growth inhibition [1]: 5.65%
growth inhibition [2]: 15.8%
growth inhibition [3]: -12.8%
growth inhibition [4]: -4.25%
growth inhibition [5]: -17.2%

CSC(=S)Nc1cc(C)cc(C)n1
growth inhibition [1]: 29.8%
growth inhibition [2]: 17.7%
growth inhibition [3]: 38%
growth inhibition [4]: 42.8%

O=c1[nH]nnc2cc(Cl)ccc12
growth inhibition [1]: 0%
growth inhibition [2]: 6.15%
growth inhibition [3]: -12.2%
growth inhibition [4]: 2%
growth inhibition [5]: -1.3%

CCCC(=O)Oc1ccc2ccccc2c1
growth inhibition [1]: 7.65%
growth inhibition [2]: 23.5%
growth inhibition [3]: 14.7%
growth inhibition [4]: -1.5%
growth inhibition [5]: -33.5%

COc1cc(=O)cc2n(-c3cc(OC)c(O)c(OC)c3)c3ccccc3nc1-2
growth inhibition [1]: 23.6%
growth inhibition [2]: 0.1%
growth inhibition [3]: 6%
growth inhibition [4]: -8.3%
growth inhibition [5]: 23.5%

CCOC(=O)/C=C1\CCC(C)n2c1nccc2=O (centres undefined)
growth inhibition [1]: -14.1%
growth inhibition [2]: 4.8%
growth inhibition [3]: -7.5%
growth inhibition [5]: 14.3%

Cc1ccc(C(C#N)c2ccc(N)cc2)cc1 (centres undefined)
growth inhibition [1]: 21.9%
growth inhibition [2]: -21.3%
growth inhibition [3]: 17.1%
growth inhibition [4]: 20.2%
growth inhibition [5]: 32.5%

CC(C)N(C(=S)/N=C1/SC(C)S(=O)(=O)N1C)C(C)C (centres undefined)
growth inhibition [1]: -4.95%
growth inhibition [2]: 13.6%
growth inhibition [3]: -4.5%
growth inhibition [4]: -10.8%
growth inhibition [5]: 5.45%

CCNC1=CC(=O)c2ncccc2C1=O
growth inhibition [1]: 47.9%
growth inhibition [2]: 15.7%
growth inhibition [3]: -8.25%
growth inhibition [4]: 39.2%
growth inhibition [5]: 28.4%

CN=C(NC#N)NCc1ccccc1
growth inhibition [1]: 7.05%
growth inhibition [2]: 7.35%
growth inhibition [3]: 10.1%
growth inhibition [4]: 20.8%
growth inhibition [5]: 8.45%

Cn1c2ccccc2c2nc3ccccc3c(Cl)c21
growth inhibition [1]: -43.5%
growth inhibition [2]: -12.8%
growth inhibition [3]: -12.9%
growth inhibition [4]: -39.9%
growth inhibition [5]: -31.9%

Brc1cccc(C2ON=C(c3ccccc3)N2C23CC4CC(CC(C4)C2)C3)c1 (centres undefined)
growth inhibition [1]: 2.2%
growth inhibition [2]: -7.45%
growth inhibition [3]: -14.7%
growth inhibition [4]: -7.55%
growth inhibition [5]: -7.7%

CC(C)c1ccc(/C=C/C(=O)c2ccc(F)cc2)cc1
growth inhibition [1]: 14.6%
growth inhibition [2]: 13.5%
growth inhibition [3]: 10.1%
growth inhibition [4]: 5.05%
growth inhibition [5]: 17.6%

C=C(C)C(=O)OCC(CC)(COC(=O)C(=C)C)COC(=O)C(=C)C
growth inhibition [1]: -9.25%
growth inhibition [2]: -19.6%
growth inhibition [3]: -2.05%
growth inhibition [4]: 18.6%
growth inhibition [5]: 0%

CCOC(=O)[C@H]1Nc2ccc(C)cc2C2c3ccccc3CC21 (some centres undefined)
growth inhibition [1]: -1.5%
growth inhibition [2]: -28.2%
growth inhibition [3]: -1.7%
growth inhibition [4]: -23.3%
growth inhibition [5]: -22.8%

COc1cc2c(-c3cc(OC)c(OC)c(OC)c3)cc(C)[n+](C)c2cc1OC
growth inhibition [1]: 6.25%
growth inhibition [2]: -9.2%
growth inhibition [3]: -15%
growth inhibition [4]: -13.3%
growth inhibition [5]: 1.8%

O=C(CCCN1CCC(Nc2ccccc2)(c2nnnn2C2CCCCC2)CC1)c1ccc(F)cc1
growth inhibition [1]: -7.05%
growth inhibition [2]: -16.2%
growth inhibition [6]: 0.3%
growth inhibition [4]: 1.25%
growth inhibition [5]: 7.15%

Cc1nc(Cl)nc2c1C(=O)Nc1ccccc1N2
growth inhibition [1]: 27.2%
growth inhibition [2]: 14.4%
growth inhibition [3]: 2.95%
growth inhibition [4]: 28.1%
growth inhibition [5]: 15.9%

NC(CCCCn1nnc2c(=O)[nH]cnc21)C(=O)O (centres undefined)
growth inhibition [1]: -12.3%
growth inhibition [2]: -26.2%
growth inhibition [3]: -36.9%
growth inhibition [4]: 7.1%
growth inhibition [5]: -15.6%

CCOc1ccc(CC(=O)Nc2cc([N+](=O)[O-])ccc2NCCN(CC)CC)cc1
growth inhibition [1]: -18.2%
growth inhibition [2]: -10.4%
growth inhibition [3]: -53.8%
growth inhibition [4]: 0.2%
growth inhibition [5]: -3.85%

CC12CCCC(C(=O)O)(C1)[C@H](C(C)(C)C(=O)O)CC2 (some centres undefined)
growth inhibition [1]: -29.5%
growth inhibition [2]: -40.9%
growth inhibition [6]: -15.7%
growth inhibition [4]: -4.2%
growth inhibition [5]: -10.8%

Cc1ccc(C(O)(c2ccc(C)cc2)C2CCCCC2=C(c2ccccc2)c2ccccc2)cc1 (centres undefined)
growth inhibition [2]: 3.45%

N=C(N)C(N=Nc1ccccc1)C(=N)N (centres undefined)
growth inhibition [2]: -7.45%
growth inhibition [6]: -22.1%
growth inhibition [3]: -33.5%
growth inhibition [4]: -25.5%
growth inhibition [5]: -16%

O=C(NC(=O)c1c(F)cccc1F)Nc1ccc(C(O)(C(F)(F)F)C(F)(F)F)cc1
growth inhibition [2]: 14.5%
growth inhibition [6]: 10.2%
growth inhibition [3]: 24.1%
growth inhibition [4]: 6%
growth inhibition [5]: 3.55%

C[S+](C)N(c1ccccc1)C(C)(C)C
growth inhibition [2]: -8.2%
growth inhibition [6]: -0.45%
growth inhibition [3]: -17.4%
growth inhibition [4]: -22.7%
growth inhibition [5]: -6.1%
